From PubChem BioAssay AID504332 (National Center for Advancing Translational Sciences (NCATS), 2011)
The whole screen tested about 350,000 compounds, of which about 31,000 (8.9%) were called active. Another 15% or so got no clear call; they are omitted. The sample as a whole holds a higher share of actives than the screen did. A number with no mark means an inactive call. Calls come from the whole dose curve; as a rule, active = well fitted inhibition curve with a large enough effect; inconclusive = small, poorly fitted or top-dose-only effect; inactive = no such curve, though single readings can be large or run the other way.

target: Histone-lysine N-methyltransferase EHMT2 (Homo sapiens) (UniProt Q96KQ7); assay: qHTS Assay for Inhibitors of Histone Lysine Methyltransferase G9a; conditions: G9a H3K9 monomethylation, AlphaScreen, 2 h; series mostly up to 59 µM; activity, negative = inhibition: at the top concentration; note: nearly all actives have a fitted effect of over 75% in size
Sequence (Q96KQ7 913-1193 limits assumed): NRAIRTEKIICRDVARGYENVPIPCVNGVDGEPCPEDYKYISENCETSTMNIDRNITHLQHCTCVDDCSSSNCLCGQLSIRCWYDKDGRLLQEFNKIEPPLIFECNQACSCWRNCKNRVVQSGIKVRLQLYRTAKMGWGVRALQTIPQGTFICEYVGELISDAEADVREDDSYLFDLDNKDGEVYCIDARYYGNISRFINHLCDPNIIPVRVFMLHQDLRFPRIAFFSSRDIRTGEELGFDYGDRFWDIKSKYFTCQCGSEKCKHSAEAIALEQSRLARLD
Method in brief: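 AlphaScreen read-out: biotin-H3K9 peptide (500 nM) methylation by 20 nM enzyme with 20 uM SAM, 2 h at room temperature after 15 min compound preincubation; anti-monomethyl H3K9 antibody plus donor/acceptor beads, 10 min dark.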
% is set by controls: 0 for no effect and ±100 for the full control effect; potency is the fitted concentration of half-maximal effect.

SMILES	activity, negative = inhibition	Potency
COc1ccc(C(=O)Nc2onc3c2CCCC3)cc1	-27.1%	–
NC1=NC(c2cc(F)cc(F)c2)n2c(nc3ccccc32)N1 (stereo not given)	-45.3%	–
COC(=O)CSc1nnc(NC(=O)CCc2ccccc2)s1	12.7%	–
COCCCNCCOCCOc1ccc(Cl)cc1Br	–	10 µM (active)
N#C/C=C\Oc1ccc(Cl)cc1N	–	44.7 µM (active)
O=C(CSc1ccccc1)Nc1ccc(C(=O)Nc2cccc(O)c2)cc1	15.3% [at 102 µM]	–
COc1ccc(-c2nnc(SC(=O)N3c4ccccc4Sc4ccccc43)o2)cc1	–	17.8 µM (active)
O=C(Nc1cc(-c2ccccc2)nn1-c1ccccc1F)c1ccc([N+](=O)[O-])cc1	-22.8% [at 12.7 µM]	–
O=C1/C(=C\c2cccnc2)CN(Cc2ccccc2)C/C1=C\c1cccnc1	-13.5%	–
COc1ccc(C2C3=C(CCCC3=O)N(CC(=O)O)C3=C2C(=O)CCC3)cc1	-19% [at 102 µM]	–
Cc1cn([C@H]2CC(F)[C@@H](CO)O2)c(=O)[nH]c1=O (stereo not given in full)	8.73% [at 12.7 µM]	–
Cn1c(=O)c2cn(-c3cccc4ccccc34)cc2n(C)c1=O	5.87% [at 2.33 µM]	–
CCn1c(SC)nc(O)c(C(c2ccc(OC)c(O)c2)c2c(O)nc(SC)n(CC)c2=O)c1=O	–	10 µM (active)
O=C(CN1C(=O)CCn2nc(-c3ccccc3)cc21)NCc1ccccc1	-6.9%	–
Cc1oc2ccc(O)c(CN3CCC(C)CC3)c2c1C(=O)Nc1ccccc1	-28.5%	–
Cc1cccc2c(=O)cc(CSc3ccccc3NC(=O)C(C)C)[nH]c12	-21.4%	–
CCC(=C/c1sc2ccc3ccccc3c2[n+]1C)/C=C1\Sc2ccc3ccccc3c2N1C	–	3.16 µM (active)
COc1ccc(-c2nc(CS(=O)(=O)CC(=O)NCc3cccc(Br)c3)c(C)o2)cc1	–	44.7 µM (active)
CC(=O)c1c(C)[nH]c(C(=O)OCC(=O)Nc2c(C)n(C)n(-c3ccccc3)c2=O)c1C	-2.75% [at 102 µM]	–
O=C(NCCc1ccc(Cl)cc1)c1ccc2c(c1)N(Cc1ccc(F)cc1)C(=O)CS2	4.55%	–
NS(=O)(=O)c1cccc(NC(=O)CN2CCCc3ccccc32)c1	–	44.7 µM (active)
CCN1C(=O)[C@@H]2[C@@H](c3ccc(-c4ccccc4)cc3)N3CCCC[C@@]3(C(=O)OC)[C@@H]2C1=O	-6.56% [at 2.33 µM]	–
CCN(C(=O)Cn1c(=O)nc(-c2ccccc2)c2cc(Cl)ccc21)c1cccc(C)c1	24.8%	–
Cc1cccc(Cn2cnc3c(N)c(C)c(C)cc32)c1	–	44.7 µM (active)
CCOC(=O)c1sc2nc(CSCC(=O)OCc3ccc(C(=O)OC)o3)[nH]c(=O)c2c1C	-43.1%	–

SMILES	activity, negative = inhibition	Potency
CCc1sc(C(=O)N2CCN(CC(=O)Nc3cccc(F)c3)CC2)cc1C	13.2%	–
Fc1ccc(CSc2nc(NCc3ccccc3)c3ccccc3n2)cc1	1.81%	–
CC(CN1CCC(n2nccc2NC(=O)C2CCCC2)CC1)c1ccccc1 (stereo not given)	39.2% [at 102 µM]	–
CCOC(=O)[C@H]1[C@H]2COc3ccc(Cl)cc3[C@@H]2N2C(=O)c3cc(C)ccc3NC(=O)[C@@]12C	28% [at 2.33 µM]	–
COc1ccc(-c2c(C)c3ccc(O)c(CN4CCN(C)CC4)c3oc2=O)cc1OC	6.72%	–
Cc1onc(-c2ccccc2Cl)c1C(=O)OCc1nnc(-c2ccccc2)o1	28.6% [at 102 µM]	–
CC(=O)c1sc(N)nc1C	-2.73% [at 2.33 µM]	–
O=S(=O)(c1ccc(Br)cc1)c1nnn2c1nc(NC1CCCCCC1)c1sccc12	-20.4%	–
CCc1ccc2nc3sc(C(=O)Nc4nnc(CC)s4)c(N)c3cc2c1	-8.03% [at 12.7 µM]	–
Cc1ccccc1NC(=S)N(CCCN1CCOCC1)Cc1cccs1	15%	–
Oc1cccc(/C=N/Nc2ccc(Cl)nn2)c1O	32.7% [at 102 µM]	–
CCC[C@H]1CCCC/C=C\CCCC(=O)OCCN1C(=O)OC(C)(C)C	5.32% [at 2.33 µM]	–
O=C(O)c1ccccc1-c1ccccc1C(=O)Nc1nccs1	2.15%	–
CC1(C)CC(=O)C=C(c2ccc(Cl)c(C(F)(F)F)c2)C1	-9.47% [at 0.501 µM]	–
CN(C(=O)Cn1nnc(-c2ccc(F)cc2)n1)C1CCS(=O)(=O)C1 (stereo not given)	14.1% [at 12.7 µM]	–
COc1ccc(/C=C2/SC(=O)N(CCCCCC(=O)Nc3ccccc3C(=O)O)C2=S)cc1	–	35.5 µM (active)
CCOC(=O)c1ccccc1NC(=O)CC1Nc2ccccc2NC1=O (stereo not given)	-4.54%	–
O=C(N/N=C/c1ccc2c(c1)OCO2)c1ccc(Cn2cc([N+](=O)[O-])cn2)o1	-8.92%	–
COc1ccc(NC(=O)N2CCCn3nc(C)cc32)cc1OC	5.44%	–
CCC(CC)C(=O)N1CCc2cc(OC)c(OC)cc2C1COc1ccc(F)cc1 (stereo not given)	10.1%	–
CC(=O)c1ccc(N2CCN(CC(=O)Nc3ccccc3N3CCOCC3)CC2)cc1	-4.9%	–
O=C(N/N=C/c1ccc(Cl)c(Cl)c1)c1ccc2nc[nH]c2c1	-14% [at 102 µM]	–
O=C(COC(=O)c1ccccc1)c1ccc2c(c1)OCCO2	23.8% [at 102 µM]	–
CC(C(=O)N1CCN(c2ccccc2F)CC1)c1ccc([N+](=O)[O-])cc1 (stereo not given)	13.1% [at 0.501 µM]	–
O=C(O)c1ccc(CSc2nc3cccnc3n2Cc2cccc(F)c2)cc1	6.5%	–
